Screens from PubChem.
Hits are enriched below; roughly 3% of the tested compounds scored in any of these assays.
LmPK inh = qHTS Assay for Inhibitors of Leishmania Mexicana Pyruvate Kinase (LmPK) | Potency, µM (top dose mostly 57.5 µM), without a hit: top-dose activity change, negative = inhibition, usual class: inhibitors | 290,000 tested, 0.37% active | purified LmPK, Kinase-Glo ATP luminescence, 1 h
Target sequence (Q27686 whole entry, looked up): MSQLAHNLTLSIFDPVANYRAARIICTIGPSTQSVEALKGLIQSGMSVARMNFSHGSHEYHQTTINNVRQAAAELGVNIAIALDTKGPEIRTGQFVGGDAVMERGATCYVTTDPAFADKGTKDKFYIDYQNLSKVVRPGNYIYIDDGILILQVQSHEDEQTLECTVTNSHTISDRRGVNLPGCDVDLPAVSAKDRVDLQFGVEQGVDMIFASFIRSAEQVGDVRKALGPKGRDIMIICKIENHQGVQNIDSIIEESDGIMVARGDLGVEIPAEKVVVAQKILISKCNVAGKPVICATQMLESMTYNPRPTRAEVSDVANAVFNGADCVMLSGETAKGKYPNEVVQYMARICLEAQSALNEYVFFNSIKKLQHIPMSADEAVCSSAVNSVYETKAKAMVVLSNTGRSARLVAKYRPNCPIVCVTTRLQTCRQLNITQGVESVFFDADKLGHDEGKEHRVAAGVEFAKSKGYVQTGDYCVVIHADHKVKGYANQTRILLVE
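Purified LmPK (0.1 nM) converted ADP (0.1 mM) to ATP with PEP (0.5 mM) in imidazole buffer pH 7.2 with KCl and MgCl2, 1 h at room temperature. ATP was read by Kinase-Glo luminescence; data normalized to uninhibited and no-enzyme controls.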
Sm TGR inh = qHTS Assay for the Inhibitors of Schistosoma Mansoni Peroxiredoxins; Potency, µM (top dose mostly 114 µM), without a hit: at the highest dose activity change, negative = inhibition, hits mostly inhibitors; Schistosoma mansoni thioredoxin glutathione reductase (TGR), Q962Y6; purified TGR, DTNB reduction, TNB absorbance 405 nm; 360,000 tested, 3% active; AID 485364, 2010; further: nearly all actives have a fitted effect of over 60% in size
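TGR 20 nM + NADPH 100 uM (dispensed conc.), cpd preinc 15 min RT; start with NADPH (500 uM addition) then DTNB (15 mM addition). Kinetic TNB absorbance, 405 nm filter. Four-parameter Hill fit across titration.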
Tb PYK inh = qHTS of Trypanosoma Brucei Inhibitors | pyruvate kinase (Trypanosoma brucei), Q57TT1 | TbPYK enzyme, Kinase-Glo Plus ATP luminescence, 45 min | Potency, µM (titrated, usually from 76.8 µM), for inactives: at the top dose activity, negative = inhibition, actives largely listed as inhibitors | 410,000 tested, 0.12% active; further: nearly all actives have a fitted effect of over 50% in size
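ADP (130 uM final) triggers the TbPYK reaction after compound addition; incubation is 45 min at room temperature. Kinase-Glo Plus is then added and luminescence imaged. Normalized data are fitted to concentration-effect curves.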
RE007 growth inh = qHTS Assay for Inhibitors of the HIV-1 protein Vpr; S. pombe RE007 Vpr strain, BacTiter-Glo ATP luminescence, 24 h; Potency, µM (series often up to 92.2 µM), inactives show at the top dose activity change, negative = less growth, usual class: inhibitors; 360,000 tested, 0.21% active; active means well fitted falling curve with a large enough effect; inconclusive means small, poorly fitted or top-dose-only effect; inactive means no such curve, though single readings can be large or run the other way; further: nearly all actives have a fitted effect of over 50% in size
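Fission yeast RE007 carrying one integrated HIV-1 vpr copy, seeded at OD 0.01 in PMG+AL medium with 23 nL pinned compound. Grown 24 h at 30 degrees; viability read by BacTiter-Glo luminescence after 5 min.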
The depositor's hits bear a star; ? = inconclusive; . = not tested or not shown; [ ] = dose if it differs, or a comment. Unless noted, the call rests on the fitted dose curve; in most records, active means well fitted curve in the direction sought with a large enough effect; inconclusive means small, poorly fitted or top-dose-only effect, or another doubt; inactive means no such curve, though single readings can be large; an effect the other way counts as inactive or inconclusive. On the % scale 0 is the no-effect control and ±100 the full control effect; potency means the concentration at half of the fitted maximal effect.

SMILES	LmPK inh	Sm TGR inh	Tb PYK inh	RE007 growth inh
Cc1cc(C)c2c(=O)n(CC(=O)NCCCN3CCOCC3)sc2n1	-16%	?	6.3µM*	?
N#C/C(=C/c1ccc(F)cc1)S(=O)(=O)c1ccccc1	-1%	-4%	-2%	2%
COc1ccc(CCN(C)Cc2c(O)ccc3cc(Br)ccc23)cc1OC	10%	4µM*	-8%	-18%
CCN(CC)C(=O)c1ccc(NC(=O)Nc2ccccc2F)cc1	?	-7%	?	13µM*
CCC(O)(CC)C(=O)NN(C(=O)CCl)c1ccccc1	-2%	22µM*	2%	17%
COc1cccc(N2CC(NC(=O)c3cc4ccccc4o3)CC2=O)c1 (configuration not stated)	.	11%	3%	.
Cn1c(O)c(N=NC(=N)N)c2ccccc21	2%	18%	5%	-8%
Cc1ccc(C(=O)NC(=S)Nc2ccc(N3CCOCC3)cc2)cc1C	3%	-27%	2%	-6%
CC1Oc2ccccc2N(Cc2cccc(F)c2)C1=O (configuration not stated)	7%	89µM*	-4%	-3%
CCOc1ccccc1N1Cc2ccccc2C1	0%	13µM*	-10%	8%
CCCCn1c(-c2sccc2C)n[nH]c1=S	32µM*	3%	?	14%
CCCN1CCN(CCCNC(=O)c2cnn(-c3ccc(F)cc3)c2-n2cccc2)CC1	.	1%	-8%	.
N#CC1=C(N)Oc2c(ccc3cccnc23)C1c1cccnc1 (configuration not stated)	4%	20µM*	59%	-9%
CCS(=O)(=O)c1nc(S(=O)(=O)c2ccc(Cl)cc2)c(N2CCOCC2)s1	-1%	22µM*	-10%	-2%
CC1(C(=O)Nc2cccc3ccccc23)CCN1C(=O)Cc1ccccc1Cl (configuration not stated)	.	.	-6%	5%[18.4 µM]
N#Cc1ccccc1S(=O)(=O)N1CCCC(c2nc3c(nnn3Cc3cccc(Cl)c3)c(=O)[nH]2)C1 (configuration not stated)	.	-8%	-3%	.
C#CC(=O)N(c1cccc(OC)c1)C(C(=O)NC1CCCC1)c1cccs1 (configuration not stated)	0%	7.9µM*	-3%	10%
Cc1ccc(-c2noc(C3CCCN(C(=O)c4ccccc4)C3)n2)o1 (configuration not stated)	-14%	56µM*	-4%	-3%
O=C(NCc1ccco1)C(c1ccncc1)N(CCC1=CCCCC1)C(=O)Cn1nnc2ccccc21 (configuration not stated)	6%	45µM*	1%	-6%
Nc1c(N2CCCC2)cc(Cl)c2nonc12	3%	56µM*	-14%	-28%
N#C/C(=C\c1ccc(O)c(O)c1)S(=O)(=O)c1ccccc1	-4%	45µM*	-10%	-3%
CCN(CC)Cc1nc2nc(Cl)c(Cl)nc2[nH]1	.	.	0%	-5%
Cc1cccc(C)c1NC(=O)CCSCCc1ccccn1	.	6%	0%	.
COc1ccc(C(=O)Oc2cc(C)c(CN3CCOCC3)cc2C)cc1OC	14%	40µM*	-1%	4%
COc1cccc(NC(=O)c2ccc3nc(Cc4ccccc4)oc3c2)c1	.	3%	-2%	.
SMILES	LmPK inh	Sm TGR inh	Tb PYK inh	RE007 growth inh
C[C@H]1Cc2c(COc3ccccc3)nc3c(c2CO1)CN(C(=O)c1cc(I)ccc1F)CC3	-4%[11.5 µM]	.	.	.
N#Cc1cn(-c2ccccc2)nc1-c1ccco1	-1%	45µM*	.	1%[3.69 µM]
CCOCCCNC(=S)Nc1ccc2nc(N3CCCC3)cc(C)c2c1	2%	50µM*	5%	-7%
Oc1ccc(NCc2cccs2)cc1	-2%	50µM*	?	-15%
O=C(O)CCc1ccc(-c2ccc(Cl)cc2)n1CCC(=O)O	4%	22µM*	-5%	-1%
CS/C(=C/[N+](=O)[O-])Nc1cccc2c1C(C)CC2(C)C (configuration not stated)	-6%	13µM*	3%	12%
O=C(O)CC/C=C\CC[C@@H]1[C@@H](N2CCCCC2)[C@@H](O)C[C@@H]1OCc1ccc(-c2ccccc2)cc1	.	.	-6%	.
CCOC(=O)N1CCN(c2cc(N(C)CCO)c([N+](=O)[O-])c3nonc23)CC1	2%	35µM*	3%	-5%
COc1ccc2cc(C3CC(c4ccco4)=NN3C(=O)CCC(=O)O)c(Cl)nc2c1 (configuration not stated)	0%	-33%	-6%	-1%
COc1ccc(-c2nn3c(-c4ccc(C)cc4)nnc3c3ccccc23)cc1	.	-5%	-3%	.
CC(C)c1cc(CN2CCN(CCC#N)CC2)cc(C(C)C)c1O	-2%	22µM*	-4%	-2%
CN(C)CCNc1oc(COc2ccc(-c3ccccc3)cc2)nc1C#N	1%	45µM*	-8%	-7%
CN(C)S(=O)(=O)c1ccc(C(=O)OCc2nnc(-c3ccccc3)o2)cc1	-1%	0%	3%	-14%
Cc1cccc(C(=O)NC(=S)Nc2ccc(N3CCOCC3)cc2)c1	0%	14µM*	-11%	5%
O=C(NC(=S)Nc1cnc2ccccc2c1)c1ccccc1	-12%	?	-24%	-11%
COCCNC(=S)Nc1ccc2nc(N3CCOCC3)cc(C)c2c1	5%	45µM*	-7%	-8%
CC(C)c1ccc(C2=NC(c3ccncc3)=Nc3ccc(F)cc3N2)cc1	.	-1%	1%	.
O=C(CCCN1CCN(c2ccc(F)cc2)CC1)NC1c2ccccc2CSc2ccccc21 (configuration not stated)	.	.	-8%	.
Cc1cc(C)c(C)c(S(=O)(=O)ON2C(=O)c3ccccc3C2=O)c1C	-25%	1.4µM*	?	?
CC(C)C(=O)N1CCCC1(C)C(=O)Nc1ccc(-n2cncn2)cc1 (configuration not stated)	.	.	7%	9%[18.4 µM]
COc1ccc(C)cc1NC(=O)NCCn1nnc2cc(S(=O)(=O)N(C)C)ccc21	.	-6%	-2%	.
Cc1ccccc1-n1c([C@@H]2C[C@H]2c2ccccc2)n[nH]c1=S	11µM*	4%	?	-6%
O=C(NCc1ccco1)C1OCCc2ccccc21 (configuration not stated)	4%	22µM*	-8%	24%
O=c1c2ccccc2sn1-c1nccs1	0%	9%	5.6µM*	0%
Cc1cc(N2CCOCC2)nc2ccc(NC(=S)NC(C)C)cc12	2%	-28%	2%	2%
Clc1ccc(-c2nnnn2-c2ccc(Cl)cc2)cc1	0%	7%	0%	5%
CC(/C=N/Nc1ccc2nncn2n1)=C\c1ccccc1	6%	45µM*	4%	18%
